Results published in PubChem BioAssay (NCATS).
Records with an inconclusive call do not appear. The source made the active and inactive calls. Unless noted, the call rests on the fitted dose curve; in most records, active means well fitted curve in the direction sought with a large enough effect; inconclusive means small, poorly fitted or top-dose-only effect, or another doubt; inactive means no such curve, though single readings can be large; an effect the other way counts as inactive or inconclusive.

Experiments:
[1] = Cell Viability - BJ (AID 421; calls by dose curve;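 further: potency means the concentration at half of the fitted maximal effect; cells exposed to compound for 40 hours at 37 °C before readout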); settings: BJ fibroblast viability, qHTS
Outline: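 Luminescent ATP signal (CellTiter-Glo, 20 min at room temperature) served as the read-out of viable BJ cells after 40 hours of compound treatment. Responses were scaled between DMSO and 100 uM tamoxifen, and AC50 values were obtained by Hill modeling.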

[2] = Cell Viability - Jurkat (AID 426;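 active means dose-dependent loss of cell ATP signal giving a full or clear fitted curve, ranked by lower potency value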;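 further: potency means the concentration at half of the fitted maximal effect; cells exposed to compound for 40 hours at 37 °C before ATP read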); settings: qHTS
Outline: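 Cytotoxicity was scored as loss of cellular ATP, measured by luciferase-based luminescence, in Jurkat clone E6-1 cells after 40 h compound treatment; tamoxifen and doxorubicin served as positive controls.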

[3] = Cell Viability - Hek293 (AID 427;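 active means compounds whose dose-response curve shows a full or clear partial loss of cell viability, called from curve shape rather than a numeric limit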;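 further: potency means the concentration at half of the fitted maximal effect; cells exposed to compound for 40 hours at 37 °C before reading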); settings: qHTS
Outline: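 Luminescent ATP read-out (CellTiter-Glo, 20 min RT) after 40 hr compound exposure at 37 °C in complete medium. Signal normalized to DMSO (basal) and 100 uM tamoxifen (100% inhibition); concentration-response fitted with the standard Hill equation to give AC50.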

[4] = Cell Viability - HepG2 (AID 433; calls by dose curve;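 further: potency means the concentration at half of the fitted maximal effect; potency for ATP loss meaning cytotoxicity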); settings: qHTS
Outline: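 Cytotoxicity is scored as loss of intracellular ATP in HepG2 cells exposed to compounds for 40 h. Concentration-response curves, normalized to DMSO and 100 uM tamoxifen, give AC50 values.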

[5] = Cell Viability - MRC5 (AID 434; calls by dose curve;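 further: potency means the concentration at half of the fitted maximal effect; cells exposed to compound for 40 hours at 37 °C; potency reflects cytotoxicity seen as loss of intracellular ATP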); settings: MRC5 lung fibroblast viability, qHTS
Outline: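 ATP luminescence read-out (CellTiter-Glo, 20 min RT) after 40 hr, 37 °C compound exposure of 1500 MRC5 cells/well. Data normalized to DMSO (basal) and 100 uM tamoxifen (100% inhibition); AC50 from standard Hill equation.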

[6] = Cell Viability - SK-N-SH (AID 435; calls by dose curve;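 further: potency means the concentration at half of the fitted maximal effect; compound exposure lasted 40 h at 37 °C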); settings: SK-N-SH neuroblastoma cell viability qHTS
Outline: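 Cells seeded at 1500 per well and incubated 5 hr at 37 °C. Compound added, then 40 hr at 37 °C. CellTiter-Glo added, 20 min at room temperature, luminescence read.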

[7] = biological target: Mitogen-activated protein kinase 10 (Mus musculus) (UniProt Q61831); experiment: JNK3 AlphaScreen Assay (AID 530; active means well fitted curve in either direction with a large enough effect, not every such curve was filed as active;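 further: kinase came from lysate of stimulated human HepG2 cells; signal reports phosphorylation of biotinylated GST-cJun 1-79 at Ser73 with 10 µM ATP; on the % scale 0 is the no-effect control and ±100 the full control effect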)
Outline: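 HepG2 lysate (IL-1b/TNFa pre-activated) + biotin-GST-cJun 1-79 + anti-pSer73 cJun; cpd titration, 15 min RT; ATP 10 uM start; Tris pH 7.6, MgCl2, DTT, vanadate; beads in EDTA buffer; AlphaScreen.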

[8] = Cell Viability - N2a (AID 540); settings: N2a mouse neuroblastoma cell viability; activity change, negative = cytotoxicity: at 92.2 µM (top of the series);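 further: cells exposed to compound for 40 h at 37 °C; plate controls were DMSO alone for no effect and tamoxifen control for full effect; nearly all actives have a fitted effect of over 45% in size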
Outline: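 In this qHTS cytotoxicity screen, ATP-dependent luciferase luminescence reports viable N2a cells after a 40 hr compound exposure in complete culture medium. Potencies are AC50 values from standard Hill equation fits.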

[9] = Cell Viability - NIH 3T3 (AID 541); settings: NIH 3T3 cell viability, qHTS; activity change, negative = cytotoxicity: at 92.2 µM (top of the series);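 further: plate controls were DMSO alone for no effect and tamoxifen positive control for full effect; nearly all actives have a fitted effect of over 25% in size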
Outline: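 In this cytotoxicity screen, acute toxicity is scored as an ATP drop measured by CellTiter-Glo in NIH 3T3 fibroblasts following a 40 hr, 37 °C incubation with compound.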

[10] = Cell Viability - HUV-EC-C (AID 542); further: on the % scale 0 is the no-effect control and ±100 the full control effect; nearly all actives have a fitted effect of over 35% in size
Outline: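 Concentration-dependent ATP loss in HUV-EC-C cells is the measure. Exposure lasts 40 hr at 37 °C; luminescence follows CellTiter-Glo addition, and Hill fits give AC50.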

[11] = Cell Viability - H-4-II-E (AID 543); further: on the % scale 0 is the no-effect control and ±100 the full control effect; nearly all actives have a fitted effect of over 35% in size
Outline: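 AC50 from Hill-modelled qHTS concentration-response curves. H-4-II-E rat hepatoma cells in complete medium, 40 hr exposure at 37 °C, viability by CellTiter-Glo ATP luminescence.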

[12] = Cell Viability - SH-SY5Y (AID 544); settings: SH-SY5Y neuroblastoma cell viability; viability change, negative = cytotoxic: at 92.2 µM (top of the series); further: nearly all actives have a fitted effect of over 55% in size
Outline: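 Quantitative HTS in SH-SY5Y neuroblastoma cells, 40 hr treatment at 37 °C, ATP content by luciferase luminescence; AC50 from Hill fits.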

[13] = Cell Viability - Renal Proximal Tubule (AID 545); settings: renal proximal tubule cells viability, primary cells of rat origin; activity change, negative = cytotoxicity: at 91.7 µM (top of the series); further: nearly all actives have a fitted effect of over 40% in size
Outline: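 Cytotoxicity is scored as a concentration-dependent drop in cellular ATP in primary rat renal proximal tubule cells exposed for 40 hr. AC50 derives from Hill modelling.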

[14] = Cellular Toxicity (caspase-3) HepG2 (AID 654);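 further: cells exposed to compound for 16 hours before reading; 0% = DMSO alone and 100% = caspase signal from 100 µM tamoxifen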
Outline: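 Concentration-response AC50 values reflect caspase-3/7 induction in HepG2 cells after 16 hours of compound exposure, quantified by luminescence from liberated aminoluciferin and referenced to 100 uM tamoxifen as full stimulation.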

[15] = Cellular Toxicity (caspase-3) Jurkat (AID 655); settings: Jurkat caspase-3 activation, luminescence; caspase-3 activation: at 92.2 µM (top of the series), DMSO = 0%, tamoxifen = 100%;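 further: cells exposed to compound for 16 h at 37 °C before reading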
Outline: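 Caspase 3/7 activation is scored as increased luminescence in Jurkat cells cultured with compound for 16 hours in complete medium. AC50 values come from Hill fits of qHTS concentration-response data normalized to DMSO and 100 uM tamoxifen controls.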

[16] = Cellular Toxicity (caspase-3) HUV-EC-C (AID 656)
Outline: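 Read-out: luminescence proportional to caspase 3/7 activity, measured 20 min after adding Caspase-Glo 3/7 reagent. Cells (HUV-EC-C) had received compound for 16 hr at 37°C. Increases relative to DMSO and 100 uM tamoxifen gave concentration-response AC50 values.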

[17] = Cellular Toxicity (caspase-3) SHSY5Y (AID 657)
Outline: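 Cells plated and incubated 5 h at 37 °C, dosed over a concentration range, incubated 16 h, then given Caspase-Glo 3/7 reagent for 1 h at room temperature before luminescence reading. Staurosporine (10 uM) defined full stimulation.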

[18] = Cellular Toxicity (caspase-3) BJ (AID 658); settings: Potency: caspase-3 activation;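 further: 0% = DMSO basal and 100% = 10 µM staurosporine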
Outline: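 qHTS, BJ fibroblasts, 1000 cells/well; 5 hr preincubation, 16 hr compound, 37 °C; Caspase-Glo 3/7 reagent, 1 hr RT; luminescence. DMSO = 0%, 10 uM staurosporine = 100%. Hill-equation AC50.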

[19] = Cellular Toxicity (caspase-3) MRC-5 (AID 659);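 further: 0% = DMSO basal and 100% = 10 µM staurosporine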
Outline: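 MRC-5 fibroblasts, 1500/well; 16 h cpd, 37 °C; Caspase-Glo 3/7, 1 h RT; lumi read. Norm: DMSO = 0%, 10 uM staurosporine = 100%. Hill-fit AC50 from qHTS conc-response.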

[20] = Cellular Toxicity (caspase-3) Mesangial (AID 660); settings: mesangial cells, normalized: DMSO 0%, 100 µM tamoxifen 100%; at 91.7 µM (top of the series);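 further: cells exposed to compound for 16 h before the caspase read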
Outline: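 AC50 values come from Hill-equation fits of caspase 3/7 activation, measured as Caspase-Glo luminescence in human glomerular mesangial cells exposed to compound for 16 h at 37 °C; 100% set by 100 uM tamoxifen.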

[21] = Cellular Toxicity (caspase-3) SK-N-SH (AID 661); settings: SK-N-SH caspase-3 activation, qHTS; caspase-3 activation: at 91.7 µM (top of the series), DMSO as zero, staurosporine as full;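 further: 0% = DMSO basal and 100% = 10 µM staurosporine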
Outline: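 Apoptosis readout in SK-N-SH neuroblastoma: Caspase-Glo 3/7 luminescence following 16 hr treatment in complete culture medium. Normalization used DMSO and 10 uM staurosporine controls.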

[22] = Cellular Toxicity (caspase-3) H-4-II-E (AID 663); settings: H-4-II-E rat hepatoma; Potency: caspase-3 activation; caspase-3 activation: at 92.2 µM (top of the series), scaled: DMSO 0%, 100 µM tamoxifen 100%;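 further: cells exposed to compound for 16 hr before readout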
Outline: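 H-4-II-E rat hepatoma, 1500 cells/well, 5 hr settle at 37 °C; compound 16 hr, 37 °C, complete medium; Caspase-Glo 3/7, 20 min RT; luminescence. DMSO = 0%, 100 uM tamoxifen = 100%; Hill-equation AC50.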

[23] = Cellular Toxicity (caspase-3) Hek293 (AID 664); settings: HEK293 caspase-3 activation, DMSO = 0%, 100 µM tamoxifen = 100%; at 92.2 µM (top of the series);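 further: cells exposed to compound for 16 h at 37 °C before readout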
Outline: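 Apoptosis readout: Caspase-Glo 3/7 signal in human HEK293 cells following 16-hour compound incubation. Responses scaled between DMSO baseline and 100 uM tamoxifen.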

Cc1cccc(O)c1C
inactive: Potency [1] > 92 µM | Potency [2] > 92 µM | Potency [3] > 92 µM | Potency [4] > 92 µM | Potency [5] > 92 µM | Potency [6] > 92 µM | Potency [7] | Potency [8] | Potency [9] | Potency [10] | Potency [11] | Potency [12] | Potency [13] | Potency [14] | Potency [15] | Potency [16] | Potency [17] | Potency [18] | outcome [19] | caspase-3 activation [20] -0.758% | caspase-3 activation [21] -0.783% | caspase-3 activation [22] 0.768% | caspase-3 activation [23] 0.349%
